Each structure is given as a SMILES string. This is part of a sample that, as a whole, favours compounds with a hit. Of some 79,000 tested, about 15% had one in any assay. Unmarked numbers belong to inactive results. Calls of active or inactive are those of the source. No stated cut-off is given here; in the data, active means growth inhibition above about 70%; inactive means the rest.

A short description of this experiment: NCI Yeast Anticancer Drug Screen. Data for the wt2 strain (AID 169).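 Further: 0% = growth of vehicle-treated yeast cultures.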 Conditions: S. cerevisiae wt2 strain growth inhibition, hits give high values. The method, then: Growth inhibition of yeast strains with defined genetic alterations is measured as a screen for potential anti-cancer activity. Selected strains with alterations in DNA damage repair or cell cycle control were exposed to compounds and growth inhibition was measured relative to vehicle treated controls. The strain used in this assay is wt2

For `C[N+](C)(C)CC1CCCC(C[N+](C)(C)C)C1=O` (stereo not given), the growth inhibition runs as follows: (at 1.2 µM) -3%; (at 3.7 µM) 7%; (at 11.0 µM) 2%; (at 33.0 µM) 5%; (at 100.0 µM) 94% (active).
For `O=C(c1ccccc1)C1C(c2ccccc2[N+](=O)[O-])N1C1CCCCC1` (stereo not given) the same measures were 1%, 3%, 11%, 62% and 84% (active).
For the compound `CC1=C(CO)C2=C(C)C3(CC3)[C@@](C)(O)C(=O)C2=C1`, the growth inhibition runs as follows: (at 1.2 µM) -2%; (at 3.7 µM) 0%; (at 11.0 µM) -1%; (at 33.0 µM) -1%; (at 100.0 µM) 3%.
`O=C(COc1ccc(Cl)cc1Cl)NO`: the growth inhibition was -3% (at 1.2 µM); -2% (at 3.7 µM); -4% (at 11.0 µM); -1% (at 33.0 µM); 50% (at 100.0 µM).
Regarding `O=C(Nc1cc(Cl)ccc1Cl)C(Cl)(Cl)Cl`, the growth inhibition reads like this: (at 1.2 µM) 1%; (at 3.7 µM) 2%; (at 11.0 µM) 5%; (at 33.0 µM) 3%; (at 100.0 µM) 6%.
Take `CCC1(O)C(=O)OCc2c1cc1n(c2=O)Cc2c-1nc1ccccc1c2OC` (stereo not given): the growth inhibition (at 1.2 µM) was 10%; the growth inhibition (at 3.7 µM) was -5%; the growth inhibition (at 11.0 µM) is -10%; the growth inhibition (at 33.0 µM) is 2%; the growth inhibition (at 100.0 µM) was -17%.
Consider `C[C@]12CC[C@H](O)CC1=CC[C@@H]1[C@@H]2CC[C@]2(C)C(=O)CC[C@@H]12`, for which the growth inhibition was -52% (at 1.2 µM); -42% (at 3.7 µM); -37% (at 11.0 µM); 59% (at 33.0 µM); 92% (active) (at 100.0 µM).
For the compound `O=[N+]([O-])c1oc2ccc3ccccc3c2c1CCO`, the growth inhibition is, setting by setting: (at 1.2 µM) 5%; (at 3.7 µM) 19%; (at 11.0 µM) 80% (active); (at 33.0 µM) 97% (active); (at 100.0 µM) 99% (active).

Values taken from PubChem BioAssay (NCI).
